The values that follow come from PubChem BioAssay AID1531 (NMMLSC, 2009).

The whole screen tested about 290,000 compounds, of which about 3,300 (1.1%) were called active. What follows is part of a selection rich in actives, with near analogues and random picks from the rest. A number with no mark means an inactive call. Cut-off read from the data, not from the text of the source: active = binding response below about 67% or above about 130%; inconclusive = no clear call, values can overlap the other calls; inactive = in between.

The assay has as its target Mitogen-activated protein kinase kinase kinase 2 (Homo sapiens) (UniProt Q9Y2U5). Nature of the assay: modulators of MEK5 binding to wildtype MEKK2, primary screen, biochemical, multiplex bead flow cytometry, Alexa488-MEK5 (AID 1531). The conditions noted are these: Alexa488-MEK5 binding to MEKK2 WT, at 10 µM, actives lie on both sides. In general terms: A flow cytometer gives signals particle by particle.
As for `CC(=O)N1c2ccc(S(=O)(=O)N3CCC(C(=O)N4CCN(c5ccccc5)CC4)CC3)cc2CC1C` (configuration not stated), the binding response (% of control) is 102%.
Under `Cc1cc(Br)ccc1NC(=S)NC1CCCC1` stands 94%; under `O=C1Nc2ccc(Br)cc2/C1=N/N=C/C1=C(N2CCOCC2)C(=C\c2ccccc2)/CC1`, 40% [inhibitor] (active).
For the compound `Cc1cc(C)c(NC(=O)C[N+](C)(C)CC(O)COc2cccc3ccccc23)c(C)c1` (configuration not stated), the binding response (% of control) is 149% (active).
Under `O=C1CC2(CCCC2)Oc2ccc(Cl)cc21` stands 109%; under `CCOC(=O)c1ccc(NC(=O)c2c(N)n(C)c(=O)[nH]c2=O)cc1`, 98%.
As for `CCOc1nnc(C)c2c(C)n(-c3cccc(Cl)c3)nc12`, the figure is 72% [inhibitor] (active); as for `COc1ccc(CNC(=O)c2ccc(Br)s2)cc1OC`, 96%.
For `CN(C)CCCNC(=S)N1CCN(c2nc(-c3ccccc3)cs2)CC1`, the binding response (% of control) was 149% (active).
Under `O=C1CCN(Cc2ccccc2)CCN1[C@H](CSc1ccccc1)c1ccccc1` stands 90%.
As for `COC(=O)C1(C)CC1(c1ccccc1)c1ccccc1` (configuration not stated), the figure is 104%; as for `Cc1[nH]c2ccccc2c1/C=N/NC(=O)CNC(=O)c1ccc2c(c1)OCO2`, 100%; as for `Cc1ccc(S(=O)(=O)/N=S(\C)C(C)C)cc1` (configuration not stated), 2% [inhibitor] (active).
On to `CCOc1ccc(C(=O)COC(=O)c2ccc(-n3cnnn3)cc2)cc1`, for which the binding response (% of control) was 99%.
As for `Cc1c(C)c2c(OCC(=O)NCCCO)cc3c(c2oc1=O)CCC(C)(C)O3`, the figure is 99%; as for `CCOc1ccc2nc(N(CCCN(C)C)C(=O)c3ccc(C(=O)c4ccccc4)cc3)sc2c1`, 155% (active).
As for `NC(=O)c1oc2ccccc2c1NC(=O)CS(=O)(=O)c1ccccc1`, the figure is 106%; as for `CCn1c(SCC(=O)NC2CC2)nnc1-c1ccccc1OC`, 100%; as for `COc1ccccc1NC(=O)c1ccc(N2CC3CC(C2)c2cccc(=O)n2C3)c(NC(=O)c2cccnc2)c1` (configuration not stated), 105%.
Regarding `COC(=O)C(C)NC(=O)COc1ccc2ccccc2c1` (configuration not stated), the binding response (% of control) was 95%.
Regarding `C#CCNC(=O)[C@H](Cc1ccc(C(=O)c2ccccc2)cc1)NC(=O)OC(C)(C)C`, the binding response (% of control) is 101%.
Take `CN1CCN(CCCNC(=O)c2ccc(/C=C3\Oc4ccccc4N(Cc4ccc(Cl)cc4)C3=O)cc2)CC1`: the binding response (% of control) was 171% (active).
Under `CCOc1ccc(C)cc1S(=O)(=O)NC1CCCCCC1` stands 106%.
As to `CC(NS(=O)(=O)c1ccc(Br)cc1)C(=O)NCC1CCCO1` (configuration not stated), the binding response (% of control) was 100%.
As for `O=c1[nH]cccc1-c1nc2ccccc2n1Cc1ccc(Cl)cc1`, the figure is 105%.
As for `Cc1nc(-c2ccccc2)sc1C1(C)CC(c2cccnc2)=NO1` (configuration not stated), the figure is 101%; as for `Cc1ccc(N(CCC(=O)O)S(=O)(=O)c2cccc(C(F)(F)F)c2)cc1`, 4% [inhibitor] (active).
Under `OCC1(CCc2ccccc2)CCN(Cc2ccc3nsnc3c2)CC1` stands 89%.
As to `C=C(C)COc1ccc(-c2ncncc2-c2ccc(OC)cc2)c(O)c1`, the binding response (% of control) is 100%.
In the case of `Cc1[nH]c2ccccc2c1C(=O)COC(=O)c1c(-c2ccccc2)noc1C`, the binding response (% of control) is 113%.
As for `CC(=O)Nc1ccc(N2CCOCC2)c(C(=O)Nc2cccc(C)c2)c1`, the figure is -1% [inhibitor] (active); as for `O=C(Nc1nc2ccc([N+](=O)[O-])cc2s1)c1ccc(S(=O)(=O)N2CCCc3ccccc32)cc1`, 91%.
On to `COc1cc(OC)c(C(=O)NCc2ccc3c(c2)OCO3)cc1OC`, for which the binding response (% of control) is 102%.
Under `CCOC(=O)/C=C/c1ccc(C(F)(F)F)cc1S(=O)(=O)NC(C)(C)C` stands 93%.
Under `CCC(=C/c1sc2ccc3ccccc3c2[n+]1C)/C=C1\Sc2ccc3ccccc3c2N1C` stands 9% [inhibitor] (active); under `CCOc1ccc(/C=C2\SC(=S)N(NC(=O)c3ccncc3)C2=O)cc1OC`, 95%.
As for `COc1ccccc1OCC(O)CN1CCOCC1` (configuration not stated), the figure is 109%.
Regarding `CC1CN(S(=O)(=O)c2cccc(C(F)(F)F)c2)CN1C(=O)N1CCOCC1` (configuration not stated), the binding response (% of control) is 95%.
Under `COc1ccccc1C(=O)Nc1ccnn1C1CCN(Cc2cnn(C)c2)CC1` stands 88%; under `Cc1noc(C)c1S(=O)(=O)Nc1ccc(C(=O)O)cc1`, 100%.
Under `COc1ccc(S(=O)(=O)N2CCOCC2)cc1C(=O)NC1CCCCC1` stands 104%; under `O=C(NCc1ccccc1)C1=C[C@@H](c2ccccc2)C[C@@H](OCCCCO)O1`, 101%; under `O=C(Nc1cccc(-c2cscn2)c1)C1CCN(Cc2ccsc2)CC1`, 112%.
Under `CCN(CC)CCCNC(=O)c1ccc2c(=O)n(Cc3ccc4c(c3)OCO4)c(=S)[nH]c2c1` stands 144% (active).
For the compound `CCC(C)N1CC(=O)N2Cc3[nH]c4ccccc4c3C[C@H]2C1=O` (some centres not stated), the binding response (% of control) is 109%.
As for `CS(=O)(=O)N(Cc1nc2sc3c(c2c(=O)[nH]1)CCCC3)C1CCCCC1`, the figure is 99%.
Take `O=C(Nc1cccc(Cl)c1)c1cc(S(=O)(=O)N2CCCCC2)c[nH]1`: the binding response (% of control) is 100%.
